Screening results (PubChem BioAssay)
In the library only some 8.3% were active in any assay of this set; here they are far more common.
FMDV inh – antivirals against foot and mouth disease virus; FMDV antiviral cell-based qHTS; Potency, µM (titrated, usually from 57.9 µM), without a hit: top-dose activity change, negative = inhibition, hits mostly inhibitors; hit rate 1.2% among 410,000; calls by dose curve; tested in HEK293T cells; also: read-out not given here; potency is read from the fitted curve at half-maximal effect; % is scaled to controls: 0 for no effect and ±100 for the full control effect; nearly all actives have a fitted effect of over 45% in size
FBPA Giardia inh – blocks Giardia fructose-bisphosphate aldolase activity; purified Giardia FBPA; Potency, µM (titrated, usually from 59.6 µM), without a hit: at the top dose activity, negative = inhibition, actives largely listed as inhibitors; A8B2U2; hit rate 0.71% among 290,000; also: potency is read from the fitted curve at half-maximal effect; % is scaled to controls: 0 for no effect and ±100 for the full control effect; nearly all actives have a fitted effect of over 55% in size
Target sequence (A8B2U2 whole entry, looked up): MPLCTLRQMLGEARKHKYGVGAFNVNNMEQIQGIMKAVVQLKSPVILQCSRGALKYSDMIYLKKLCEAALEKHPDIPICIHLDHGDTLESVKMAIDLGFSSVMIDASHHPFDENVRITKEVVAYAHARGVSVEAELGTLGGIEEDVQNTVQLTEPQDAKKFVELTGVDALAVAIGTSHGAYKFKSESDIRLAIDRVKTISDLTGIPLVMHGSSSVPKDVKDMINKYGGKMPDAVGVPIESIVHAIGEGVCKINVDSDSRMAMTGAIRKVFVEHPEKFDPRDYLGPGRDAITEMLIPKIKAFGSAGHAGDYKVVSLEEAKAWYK
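Giardia FBPA (40 nM reagent) was preincubated 10 min at RT with compound (up to 57.5 uM final), then substrate plus GAPDH/TPI/NAD/arsenate coupling system with diaphorase/resazurin was added; resorufin fluorescence (525/598 nm) was read after 20 min.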
MARV entry inh – Marburg virus entry inhibition; Marburg virus pseudotyped entry inhibition, cell reporter; Potency, µM (highest dose often 37.8 µM), for inactives: at the top dose activity change, negative = inhibition, hits mostly inhibitors; hit rate 1.8% among 300,000; AID 540276; calls by dose curve; tested in HEK293 cells; also: potency is read from the fitted curve at half-maximal effect; % is scaled to controls: 0 for no effect and ±100 for the full control effect
HCV inh – HCV inhibition; Huh7.5.1 HCVcc-Cre infection, luciferase reporter, 44 h; Potency, µM (top dose mostly 41.8 µM), for the others: top-dose activity change, negative = inhibition, actives largely listed as inhibitors; hit rate 3.4% among 340,000; AID 651820; also: potency is read from the fitted curve at half-maximal effect; % is scaled to controls: 0 for no effect and ±100 for the full control effect
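Infectious HCVcc-Cre (~0.5 moi) was added to cells just after compound, with cells seeded 4 h earlier at 1,000 per well. Luciferase activity after 44 h culture reported infection; substrate was incubated 15 min at room temperature before reading.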
Lassa entry inh – inhibitors of Lassa virus binding or cell entry. Lassa virus pseudotype entry inhibition, cell reporter. Potency, µM (titrated, usually from 37.9 µM), inactives show at the highest dose activity change, negative = inhibition, usual class: inhibitors. hit rate 1.2% among 300,000. AID 540256; calls by dose curve; tested in HEK293 cells; also: potency is read from the fitted curve at half-maximal effect; % is scaled to controls: 0 for no effect and ±100 for the full control effect; nearly all actives have a fitted effect of over 50% in size
HCMV inh – human cytomegalovirus inhibition | HFF cells, HCMV-luciferase reporter, 72 h; stronger effect = lower value | activity change, negative = inhibition, % at 57.5 µM | hit rate 4.5% among 410,000 | AID 1259415; in the data active = activity change below about -60%; inconclusive = no clear call, values can overlap the other calls; inactive = above about -39%; also: % is scaled to controls: 0 for no effect and ±100 for the full control effect
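Luciferase read-out from HCMV-luciferase-infected HFFs (MOI 1 PFU/cell) 72 h post infection at 37C; compounds added after 16 h cell attachment; activity normalized between buffer-only basal and Salinomycin (10uM) inhibitor controls.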
HCV confirm – confirmation of hepatitis C virus inhibitors; shares compounds with HCV inh; hit rate 78% among 640; Potency, µM (series often up to 41.8 µM), for inactives: at the top dose activity, negative = inhibition, most hits filed as inhibitors; HCVcc-Cre infectious virus cell assay, luciferase, inhibition; also: potency is read from the fitted curve at half-maximal effect; nearly all actives have a fitted effect of over 80% in size
HCV host tox – counter-screen for HCV inhibitors: host cell cytotoxicity. shares compounds with HCV inh. HCV host cell line cytotoxicity counterscreen. Potency, µM (highest dose often 41.8 µM), without a hit: at the highest dose activity change, negative = cytotoxicity, actives largely listed as inhibitors. hit rate 22% among 640;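 also: potency is read from the fitted curve at half-maximal effect; 44 h compound exposure; % is scaled to controls: 0 for no effect and ±100 for the full control effect; nearly all actives have a fitted effect of over 55% in size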
An asterisk follows results filed as active; ? = inconclusive; . = not tested or not shown; [ ] = dose if it differs, or a comment. Unless noted, calls follow the shape of the dose curve; as a rule, active = well fitted curve in the direction sought with a large enough effect; inconclusive = small, poorly fitted or top-dose-only effect, or another doubt; inactive = no such curve, though single readings can be large; an effect the other way counts as inactive or inconclusive.

SMILES	FMDV inh	FBPA Giardia inh	MARV entry inh	HCV inh	Lassa entry inh	HCMV inh	HCV confirm	HCV host tox
CCCCNc1nc(C)nc2c1nc(-c1ccccc1)n2CCCN(CC)CC	.	3.1%	.	.	.	.	.	.
Cn1nnnc1Sc1ncnc2scc(-c3ccc(C#N)cc3)c12	28.2µM*	.	.	.	.	-94.1*	25µM*	25µM*
Cc1cnc(NC(=O)CCCc2nc3ccccc3s2)s1	13.2%	-0.4%	?	2.82µM*	?	-101.1*	15.8µM*	-34.7%
O=C(O)c1cc(-c2ccccc2)nc2ccccc12	-23.0%	0.8%	-3.8%	-5.8%[8.37 µM]	-16.5%	-38.4	.	.
O=C(O)c1ccc2c(c1)C(=O)N([C@H](Cc1c[nH]c3ccccc13)C(=O)O)C2=O	.	7.9%	.	.	.	.	.	.
CCOC(=O)C1=C(CC)Nc2ccccc2N=C1NC(=O)c1oc2ccccc2c1C	-25.9%	-13.1%	?	?	?	68.8	12.5µM*	1.8%
O=C(N/N=C/c1c(F)cccc1Cl)C1CC1	4.8%	0.1%	.	-0.1%	.	-6.2	.	.
CN1/C(=C\C(=O)Nc2ccc(Br)cc2)C(C)(C)c2ccccc21	-13.1%	1.5%	0.0%	-32.6%	?	9.2	.	.
O=C(NCC1CCCO1)c1cc2c([nH]c3ccccc32)c(-c2cccc(Br)c2)n1 (centres undefined)	?	-13.2%	.	2µM*	.	-72.3*	14.1µM*	37.2%
CC1CCCN(C(=O)CN2CCC(c3nc4ccc(Cl)cc4[nH]3)CC2)C1 (centres undefined)	-26.8%	1.6%	.	?	.	3.3	.	.
CCOc1ccc(S(=O)(=O)c2cn(Cc3ccc(C)cc3)c3ccc(OC)cc3c2=O)cc1	15.1%	.	?	.	?	5.5	.	.
Cc1cc2c(cc1Cl)N(C(=O)Nc1ccnc3ccccc13)CC2	.	1.4%	?	.	-6.2%	.	.	.
Cc1ccc(N=Nc2cc(C)ccc2N)cc1	-58.5%	-1.4%	.	3.16µM*	.	0.0	3.15µM*	?
CC1(c2ccc3ccccc3c2)NC(=O)N(CC(=O)N2CCN(Cc3ccccc3)CC2)C1=O (centres undefined)	?	.	.	3.16µM*	.	.	0.887µM*	3.15µM*
C=C(C)COc1ccc(-c2nc(N)ncc2Oc2ccccc2OCC)c(O)c1	0.0%	-5.5%	?	4.47µM*	?	25.3	25µM*	34.7%
COc1ccc(CC(=O)NNC(=S)NC(=O)c2cccnc2)cc1	4.1%	?	?	-9.4%	12.6%	22.7	.	.
O=C(NCCSc1c(-c2ccc(Br)cc2)[nH]c2ccccc12)c1ccc(S(=O)(=O)N2CCOCC2)cc1	-16.9%	.	?	.	-22.7%[46.1 µM]	-25.2	.	.
COC(=O)/C(C#N)=C\c1c(OC)[nH]c2ccccc12	-12.4%	1.6%	.	3.98µM*	.	?	11.2µM*	23.0%
CS(=O)(=O)N1CCC2(CCN(Cc3ccncc3)CC2)CC1	-7.8%	-2.0%	.	.	.	.	.	.
COc1cc(CCNC(C)=O)c(C(=O)/C=C/c2cccc(OC)c2OC)cc1OC	-18.0%	1.3%	.	.	.	.	.	.
Cc1ccc(-n2nc3c(N4CCC(C(=O)N5CCN(C)CC5)CC4)nnc(C)c3c2C)cc1	8.1%	-14.0%	.	4.47µM*	.	?	15.8µM*	21.0%
COc1ccccc1OCC(=O)OCC(=O)Nc1ncc(Cl)cc1Cl	-20.7%	6.6%	-16.6%[46.1 µM]	0.7%	-4.3%	-2.8	.	.
c1ccc(-c2nn(-c3ccccc3)[n+](-c3ccccc3)n2)cc1	?	.	?	3.16µM*	-26.0%	-95.0*	25µM*	?
O=C(O)CCC(=O)NC(c1ccccc1)c1ccccc1	-4.5%	-6.7%	?	17.6%	9.8%	-17.4	.	.
CCOC(=O)c1cc(-c2ccc(OC)c(S(=O)(=O)NCc3ccccc3Cl)c2)on1	26.3%	.	.	.	29.8%[46.1 µM]	?	.	.
SMILES	FMDV inh	FBPA Giardia inh	MARV entry inh	HCV inh	Lassa entry inh	HCMV inh	HCV confirm	HCV host tox
COc1ccccc1NS(=O)(=O)c1cc(C(=O)NC2CCN(Cc3ccccc3)CC2)ccc1C	0.0%	.	.	5.62µM*	.	-62.3*	2.8µM*	2.23µM*
CCOc1ccc(CN(C)C(=O)CCNC(=O)c2ccco2)cc1	1.9%	.	.	-1.3%	.	-18.1	.	.
N#Cc1cccc(NC(=O)Cn2nc(Cc3ccncc3)c3ccccc3c2=O)c1	-12.7%	.	-20.3%[46.1 µM]	.	-19.6%[46.1 µM]	-14.1	.	.
Cc1ccc(C(=O)NC2CCN(Cc3ccccc3)CC2)cc1S(=O)(=O)N1CCOCC1	-27.4%	.	-21.2%	?	-6.7%	?	.	.
CC1(C)NC(=O)N(CC(=O)Nc2nc(-c3ccc(F)cc3)cs2)C1=O	8.1%	-11.5%	2.7%	3.55µM*	6.0%	76.3	?	-5.3%
Cc1ccc(Cn2ccc(=O)c(OCc3ccccc3)c2C)cc1	34.1%	9.9%	1.5%	-1.0%	25.8%	-3.9	.	.
c1ccc2c3c([nH]c2c1)[C@@H]1[C@H]2CC[C@H]([C@H]4CCCN[C@H]42)N1CC3	.	-6.4%[21.7 µM]	.	.	.	.	.	.
Nc1nc(Nc2ccccc2F)sc1C(=O)c1ccc(Cl)cc1	35.1%	.	?	.	-11.2%[46.1 µM]	91.4	.	.
COc1cc(C)ccc1N(CCCN1C(=O)c2cccc3cccc(c23)C1=O)C(=O)c1cccs1	?	15.0%	?	5.62µM*	?	?	12.5µM*	36.5%
O=C(Nc1ncc(Cc2ccc(SC(F)F)cc2)s1)c1ccccc1	-16.9%	1.7%	-4.1%	?	?	?	14.1µM*	28µM*
COc1ccc(-c2nc3cnc(OC)nc3n(C[C@H]3CCCO3)c2=O)cc1	-8.9%	-23.4%	.	.	.	.	.	.
CCCCCNC(=O)c1cn(CC)c2cc(N3CCN(C)CC3)c(F)cc2c1=O	-5.1%	-14.8%	?	?	-25.3%	5.6	14.1µM*	-28.2%
COc1ccc(C[C@H]2NC[C@H](O)[C@H]2OC(C)=O)cc1	?	.	.	?	.	-98.1*	7.05µM*	-12.1%
Clc1cccc(-c2cc3nc4c(c(N5CCOCC5)n3n2)CCCC4)c1	.	-7.6%	?	?	-19.6%	-20.0	14.1µM*	-10.5%
CCN1C(=O)/C(=C\c2cccs2)C(C(=O)OC)=C1C	-11.9%	5.4%	-7.0%	3.98µM*	4.7%	4.8	?	?
CC(O)(c1cccc(F)c1)c1nc(-c2cccc(C(F)(F)F)c2)cs1 (centres undefined)	-10.0%	.	.	.	.	6.0	.	.
Cc1noc(/C=C/c2ccccc2F)c1S(=O)(=O)N1CCC(C(=O)N2CCN(C)CC2)CC1	-6.3%	-10.0%	.	3.98µM*	.	-28.7	22.3µM*	?
CN=c1sc2c(n1C)C(=O)c1ccccc1C2=O	?	.	?	?	?	-30.8	31.5µM*	28µM*
